Records with an inconclusive call do not appear. Entries that show only a call come without a potency. Calls of active or inactive are those of the source. Unless noted, calls follow the shape of the dose curve; as a rule, active = well fitted curve in the direction sought with a large enough effect in the repeat runs; inconclusive = weak or mixed curves; inactive = no such curve, though single readings can be large; an effect the other way counts as inactive or inconclusive.
How the values were obtained:
[1] = qHTS assay to identify small molecule antagonists of the glucocorticoid receptor (GR) signaling pathway - cell viability counter screen (AID 720693); also: nearly all actives have a fitted effect of over 55% in size
[2] = qHTS assay for identifying genotoxic compounds that show differential cytotoxicity against isogenic chicken DT40 cell lines with known DNA damage response pathways - wild type cell line (AID 743012); also: nearly all actives have a fitted effect of over 60% in size; also: potency is read from the fitted curve at half-maximal effect
Method in brief: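 Endpoint: CellTiter-Glo luminescence, 30 min RT. Cells: wild type DT40, 300/well. Exposure: compounds in DMSO, 40 h, 37 C/5% CO2, after ~0.5 h pre-incubation.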

[3] = qHTS assay for identifying genotoxic compounds that show differential cytotoxicity against isogenic chicken DT40 cell lines with known DNA damage response pathways - Rev3 mutant cell line (AID 743014); also: nearly all actives have a fitted effect of over 55% in size; also: potency is read from the fitted curve at half-maximal effect
[4] = qHTS assay for identifying genotoxic compounds that show differential cytotoxicity against isogenic chicken DT40 cell lines with known DNA damage response pathways - Rad54/Ku70 mutant cell line (AID 743015); also: nearly all actives have a fitted effect of over 60% in size; also: potency is read from the fitted curve at half-maximal effect
[5] = qHTS assay to identify small molecule antagonists of the androgen receptor (AR) signaling pathway - cell viability counter screen (AID 743033; also: nearly all actives have a fitted effect of over 45% in size)
[6] = qHTS assay to identify small molecule antagonists of the androgen receptor (AR) signaling pathway using the MDA cell line - cell viability counter screen (AID 743041; also: nearly all actives have a fitted effect of over 45% in size)
Method in brief: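 Using the breast carcinoma line MDA-kb2 AR-luc, test chemicals were co-incubated with R1881 for 16 h; CellTiter-Fluor reagent, added at 15.5 h, provided a fluorescence measure of live cells.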

[7] = target: Androgen receptor (Homo sapiens) (UniProt P10275); experiment: qHTS assay to identify small molecule antagonists of the androgen receptor (AR) signaling pathway using the MDA cell line (AID 743042; also: nearly all actives have a fitted effect of over 55% in size)
Androgen receptor (Homo sapiens), sequence (P10275 whole entry, looked up): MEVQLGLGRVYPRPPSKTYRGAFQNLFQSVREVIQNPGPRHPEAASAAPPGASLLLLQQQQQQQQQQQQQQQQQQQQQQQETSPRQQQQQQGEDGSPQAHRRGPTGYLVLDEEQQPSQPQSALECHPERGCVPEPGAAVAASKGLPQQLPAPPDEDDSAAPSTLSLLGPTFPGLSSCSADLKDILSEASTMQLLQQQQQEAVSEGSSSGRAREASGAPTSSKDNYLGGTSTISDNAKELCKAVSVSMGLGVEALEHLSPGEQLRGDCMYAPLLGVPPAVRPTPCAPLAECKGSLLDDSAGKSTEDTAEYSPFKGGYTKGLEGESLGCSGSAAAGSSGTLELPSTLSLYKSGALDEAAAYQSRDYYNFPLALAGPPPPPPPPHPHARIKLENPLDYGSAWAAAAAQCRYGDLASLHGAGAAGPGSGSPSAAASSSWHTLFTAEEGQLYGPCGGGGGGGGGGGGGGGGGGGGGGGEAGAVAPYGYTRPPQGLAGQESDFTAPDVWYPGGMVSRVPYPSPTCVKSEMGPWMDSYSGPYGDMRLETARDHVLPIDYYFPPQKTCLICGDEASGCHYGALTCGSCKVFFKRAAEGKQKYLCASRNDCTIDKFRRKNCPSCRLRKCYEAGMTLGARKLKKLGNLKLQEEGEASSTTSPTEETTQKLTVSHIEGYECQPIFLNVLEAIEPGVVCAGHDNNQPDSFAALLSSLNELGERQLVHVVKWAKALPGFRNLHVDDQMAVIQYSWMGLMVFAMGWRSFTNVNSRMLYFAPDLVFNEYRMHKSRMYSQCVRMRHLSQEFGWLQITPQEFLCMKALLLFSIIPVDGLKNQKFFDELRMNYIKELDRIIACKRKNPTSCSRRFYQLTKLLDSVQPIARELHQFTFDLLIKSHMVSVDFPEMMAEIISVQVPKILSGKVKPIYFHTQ
Method in brief: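 Antagonist mode: compounds plus R1881 agonist added to MDA-kb2 AR-luc cells, incubated 16 h at 37C. Luciferase reporter luminescence quantified, with multiplexed CellTiter-Fluor readout for cell viability.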

[8] = target: Androgen receptor (Homo sapiens) (UniProt P10275); experiment: qHTS assay to identify small molecule antagonists of the androgen receptor (AR) signaling pathway (AID 743035; active = well fitted inhibition curve with a large enough effect in the signal ratio in the repeat runs, not every such curve was filed as active; the % refers to the signal ratio)
Method in brief: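 R1881 agonist challenge of a HEK293 UAS-beta-lactamase AR reporter line in the presence of compound (16 h, 37C); signal taken as FRET fluorescence after 2 h with LiveBLAzer B/G substrate at room temperature.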

[9] = target: Androgen receptor (Homo sapiens) (UniProt P10275); experiment: qHTS assay to identify small molecule agonists of the androgen receptor (AR) signaling pathway (AID 743036; active = well fitted activation curve with a large enough effect in the signal ratio in the repeat runs, with a control signal flat, not every such curve was filed as active; the % refers to the signal ratio)
Method in brief: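 Quantitative HTS of the Tox21 10K library in HEK293 cells bearing a stably integrated UAS-controlled beta-lactamase reporter. Compound exposure lasted 16 h at 37C. Reporter activity was detected by FRET substrate fluorescence after 2 h at room temperature.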

[10] = target: Androgen receptor (Homo sapiens) (UniProt P10275); experiment: qHTS assay to identify small molecule agonists of the androgen receptor (AR) signaling pathway using the MDA cell line (AID 743040; also: nearly all actives have a fitted effect of over 20% in size)
Method in brief: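 Stable MMTV-luciferase reporter in MDA-kb2 cells; note the promoter carries GR as well as AR response elements. 16 h compound treatment, 37C, 0% CO2; ONE-Glo luminescence endpoint.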

In the case of `C1=CCC(c2ccccc2)CC1` (stereo unspecified), the Potency [1] is reported as “inactive”, the Potency [2] is reported as 61.1 µM (active) and the Potency [3] is reported as 30.6 µM (active). For the same molecule, the Potency [4] was 54.5 µM (active), the outcome [5] was “inactive” and the outcome [6] was “inactive”.

With `BrC/C=C/CBr` the Potency [1] was “inactive”, the Potency [2] was “inactive” and the Potency [3] was “inactive”. For the same molecule, the Potency [4] was “inactive”, the outcome [5] was “inactive” and the outcome [6] was “inactive”.

In the case of `O=P(O)(O)OCC(O)CO` (stereo unspecified), the Potency [1] is reported as “inactive”, the Potency [2] is reported as “inactive” and the Potency [3] is reported as “inactive”. For the same molecule, the Potency [4] was “inactive”, the outcome [5] was “inactive” and the outcome [6] was “inactive”.

With `C=C(C)C(=O)OCCCCCCOC(=O)C(=C)C` the Potency [1] was “inactive”, the Potency [2] was “inactive” and the Potency [3] was “inactive”. For the same molecule, the Potency [4] was “inactive”, the outcome [5] was “inactive” and the outcome [6] was “inactive”.

With `CN=C(NC#N)NCCSCc1csc(N=C(N)N)n1` the Potency [1] was “inactive”, the Potency [2] was “inactive” and the Potency [3] was “inactive”. The Potency [4] was “inactive”, the outcome [5] was “inactive” and the outcome [6] was “inactive”.

With `C=C(C)[C@@H]1CC[C@@H](C)C[C@@H]1O` the Potency [1] was “inactive”, the Potency [2] was “inactive” and the Potency [3] was “inactive”. The Potency [4] was “inactive”, the outcome [5] was “inactive” and the outcome [6] was “inactive”.

For `CC1(N)CCC(C(C)(C)N)CC1` (stereo unspecified), the Potency [1] was “inactive”, the Potency [2] was “inactive” and the Potency [3] was “inactive”. The Potency [4] was “inactive”, the outcome [5] was “inactive” and the outcome [6] was “inactive”.

In the case of `CCCCCCCCCCCCOC(C)=O`, the Potency [1] is reported as “inactive”, the Potency [2] is reported as “inactive” and the Potency [3] is reported as “inactive”. The Potency [4] was “inactive”, the outcome [5] was “inactive” and the outcome [6] was “inactive”.

For `CCCO`, the Potency [1] was “inactive”, the Potency [2] was “inactive” and the Potency [3] was “inactive”. For the same molecule, the Potency [4] was “inactive”, the outcome [5] was “inactive” and the outcome [6] was “inactive”.

With `O=C(c1ccc2c(c1)C(=O)OC2=O)c1ccc2c(c1)C(=O)OC2=O` the Potency [1] was “inactive”, the Potency [2] was “inactive” and the Potency [3] was “inactive”. The Potency [4] was “inactive”, the outcome [5] was “inactive” and the outcome [6] was “inactive”.

For `CCOC(=O)CCc1ccccc1`, the Potency [1] was “inactive”, the Potency [2] was “inactive” and the Potency [3] was “inactive”. The Potency [4] was “inactive”, the outcome [5] was “inactive” and the outcome [6] was “inactive”.

For `CCCCCCCCCOCC1CO1` (stereo unspecified), the Potency [1] was “inactive”, the Potency [2] was “inactive” and the Potency [3] was “inactive”. For the same molecule, the Potency [4] was “inactive”, the outcome [5] was “inactive” and the outcome [6] was “inactive”.

With `CCCCOC(=O)C(=O)OCCCC` the Potency [1] was “inactive”, the Potency [2] was “inactive” and the Potency [3] was “inactive”. The Potency [4] was “inactive”, the outcome [5] was “inactive” and the outcome [6] was “inactive”.

With `O=C(COCCOCCOCC(=O)Nc1c(I)cc(I)c(C(=O)O)c1I)Nc1c(I)cc(I)c(C(=O)O)c1I` the Potency [1] was “inactive”, the Potency [2] was “inactive” and the Potency [3] was “inactive”. The Potency [4] was “inactive”, the outcome [5] was “inactive” and the outcome [6] was “inactive”.

In the case of `C=CCOc1c(Br)cc(C(C)(C)c2cc(Br)c(OCC=C)c(Br)c2)cc1Br`, the Potency [1] is reported as “inactive”, the Potency [2] is reported as “inactive” and the Potency [3] is reported as “inactive”. The Potency [4] was “inactive”, the outcome [5] was “inactive” and the outcome [6] was “inactive”.

With `Nc1c(NC/C=C\COc2cc(CN3CCCCC3)ccn2)c(=O)c1=O` the Potency [1] was “inactive”, the Potency [2] was “inactive” and the Potency [3] was “inactive”. The Potency [4] was “inactive”, the outcome [5] was “inactive” and the outcome [6] was “inactive”.

In the case of `CCCCC(C)C(=O)O` (stereo unspecified), the Potency [1] is reported as “inactive”, the Potency [2] is reported as “inactive” and the Potency [3] is reported as “inactive”. The Potency [4] was “inactive”, the outcome [5] was “inactive” and the outcome [6] was “inactive”.

For `NC(=O)NNC(N)=O`, the Potency [1] was “inactive”, the Potency [2] was “inactive” and the Potency [3] was “inactive”. The Potency [4] was “inactive”, the outcome [5] was “inactive” and the outcome [6] was “inactive”.

For `CCCCCCCC[Si](OCC)(OCC)OCC`, the Potency [1] was “inactive”, the Potency [2] was “inactive” and the Potency [3] was “inactive”. The outcome [5] was “inactive”.

With `CC(C)c1ccccc1O` the Potency [1] was “inactive”, the Potency [2] was “inactive” and the Potency [3] was “inactive”. The Potency [4] was “inactive”, the outcome [5] was “inactive” and the outcome [6] was “inactive”.

For `COc1cccc2sc(N)nc12`, the Potency [1] was “inactive”, the Potency [2] was “inactive” and the Potency [3] was “inactive”. The Potency [4] was “inactive”, the outcome [5] was “inactive” and the outcome [6] was “inactive”. The outcome [7] was “inactive”.

In the case of `C=CCOc1c(Br)cc(Br)cc1Br`, the Potency [1] is reported as “inactive”, the Potency [2] is reported as “inactive” and the Potency [3] is reported as “inactive”. The outcome [5] was “inactive” and the outcome [6] was “inactive”.

With `CN[C@@H]1[C@H](O)[C@H](NC)[C@H]2O[C@@]3(O)C(=O)C[C@@H](C)O[C@H]3O[C@@H]2[C@H]1O` the Potency [1] was “inactive”, the Potency [2] was “inactive” and the Potency [3] was “inactive”. For the same molecule, the Potency [4] was “inactive”, the Potency [8] was “inactive” and the outcome [9] was “inactive”. For the same molecule, the outcome [10] was “inactive”, the outcome [6] was “inactive” and the outcome [7] was “inactive”.

With `CC(=O)/C=C/c1ccco1` the Potency [1] was “inactive”, the Potency [2] was “inactive” and the Potency [3] was “inactive”. The outcome [5] was “inactive”.

With `CC(=O)c1ccc2c(c1)CCCC2` the Potency [1] was “inactive”, the Potency [2] was “inactive” and the Potency [3] was “inactive”. The outcome [5] was “inactive” and the outcome [6] was “inactive”.

For `O=[Si]=O`, the Potency [1] was “inactive”, the Potency [2] was “inactive” and the Potency [3] was “inactive”. For the same molecule, the outcome [5] was “inactive” and the outcome [6] was “inactive”.

In the case of `CN(C)CCCNCCC#N`, the Potency [1] is reported as “inactive”, the Potency [2] is reported as “inactive” and the Potency [3] is reported as “inactive”. For the same molecule, the Potency [4] was “inactive”, the outcome [5] was “inactive” and the outcome [6] was “inactive”.

In the case of `Cc1ccccc1C(=O)N1CC/C(=N\OS(=O)(=O)O)c2ccc(Cl)cc21`, the Potency [1] is reported as “inactive”, the Potency [2] is reported as “inactive” and the Potency [3] is reported as “inactive”. For the same molecule, the Potency [4] was “inactive”, the outcome [5] was “inactive” and the outcome [6] was “inactive”.

With `Oc1ccccc1Cc1ccccc1O` the Potency [1] was “inactive”, the Potency [2] was “inactive” and the Potency [3] was “inactive”. The outcome [5] was “inactive” and the outcome [6] was “inactive”.

In the case of `CC(=O)Nc1ccc(C)cc1`, the Potency [1] is reported as “inactive”, the Potency [2] is reported as “inactive” and the Potency [3] is reported as “inactive”. The Potency [4] was “inactive”, the outcome [5] was “inactive” and the outcome [6] was “inactive”.

In the case of `CC(C)CCO`, the Potency [1] is reported as “inactive”, the Potency [2] is reported as “inactive” and the Potency [3] is reported as “inactive”. For the same molecule, the outcome [5] was “inactive” and the outcome [6] was “inactive”.

With `CC(=O)OC(C)(C)Cc1ccccc1` the Potency [1] was “inactive”, the Potency [2] was “inactive” and the Potency [3] was “inactive”. For the same molecule, the outcome [5] was “inactive” and the outcome [6] was “inactive”.

For `CCC(C)N` (stereo unspecified), the Potency [1] was “inactive”, the Potency [2] was “inactive” and the Potency [3] was “inactive”. For the same molecule, the outcome [5] was “inactive” and the outcome [6] was “inactive”.

Source: PubChem BioAssay (Tox21)
